{"source": "PubChem BioAssay AID1494157", "about": "(National Center for Advancing Translational Sciences (NCATS), 2020)", "assay": "Confirmatory qHTS for inhibitors of MERS-S pseudo-typed particle cell entry", "conditions": "MERS-S pseudotyped particle entry, luciferase reporter; series mostly up to 57.1 µM", "note": "Inconclusive results are not listed. Activity calls are given as the source filed them. Calls come from the whole dose curve.", "data": [{"smiles": "Nc1ccn([C@@H]2O[C@H](CO)[C@@H](O)C2(F)F)c(=O)n1", "values": [{"measurement": "Potency", "result": "0.215 µM (active)"}]}, {"smiles": "Cc1nn(C)c2c1C(c1ccccc1F)=NCC(=O)N2C", "values": [{"measurement": "Potency", "result": "10.8 µM (active)"}]}, {"smiles": "CN1CCC[C@@H]1CCO[C@](C)(c1ccccc1)c1ccc(Cl)cc1", "values": [{"measurement": "Potency", "result": "7.64 µM (active)"}]}, {"smiles": "N#CC(c1ccc(Cl)cc1)c1c(Cl)cc(-n2ncc(=O)[nH]c2=O)cc1Cl", "note": "(configuration not stated)", "values": [{"measurement": "Potency", "result": "7.64 µM (active)"}]}, {"smiles": "NCCNc1ccc(NCCN)c2c1C(=O)c1ccncc1C2=O", "values": [{"measurement": "Potency", "result": "19.2 µM (active)"}]}, {"smiles": "C=CC(=O)Nc1cc(Nc2nccc(-c3cn(C)c4ccccc34)n2)c(OC)cc1N(C)CCN(C)C", "values": [{"measurement": "Potency", "result": "6.81 µM (active)"}]}, {"smiles": "COc1ccc2cc1Oc1ccc(cc1)C[C@H]1c3c(cc4c(c3Oc3cc5c(cc3OC)CCN(C)[C@@H]5C2)OCO4)CCN1C", "values": [{"measurement": "Potency", "result": "1.71 µM (active)"}]}, {"smiles": "C[n+]1c2cc(N)ccc2cc2ccc(N)cc21", "note": "(tested in a mixture with another compound)", "values": [{"measurement": "Potency", "result": "1.92 µM (active)"}]}, {"smiles": "C[C@]12CC[C@H](O)C[C@H]1CCC1C2CC[C@]2(C)[C@@H](c3ccc(=O)oc3)C[C@H]3O[C@]132", "note": "(some centres not stated)", "values": [{"measurement": "Potency", "result": "3.83 µM (active)"}]}, {"smiles": "CC(C)C[C@H](NC(=O)[C@H](CCc1ccccc1)NC(=O)CN1CCOCC1)C(=O)N[C@@H](Cc1ccccc1)C(=O)N[C@@H](CC(C)C)C(=O)[C@@]1(C)CO1", "values": [{"measurement": "Potency", "result": "0.192 µM (active)"}]}, {"smiles": "COc1cccc2c1C(=O)c1c(O)c3c(c(O)c1C2=O)C[C@@](O)(C(=O)CO)C[C@@H]3O[C@H]1C[C@H](N)[C@H](OC2CCCCO2)[C@H](C)O1", "note": "(some centres not stated)", "values": [{"measurement": "Potency", "result": "inactive"}]}, {"smiles": "CC(C)C(=O)Oc1ccc(CO)cc1[C@H](CCN(C(C)C)C(C)C)c1ccccc1", "values": [{"measurement": "Potency", "result": "19.2 µM (active)"}]}]}
